This passage reports growth results from PubChem BioAssay (NCI).

Assay in all cases: NCI-60 one-dose screen, 48 h (100 = growth as untreated, 0 = no growth, -100 = all killed)
Holding throughout (settings): 10 µM

Experiment [1] has as its system HCT-15 colon.
In experiment [2] the test system is HT29 colon.
The test system of experiment [3] is SNB-75 CNS.
In experiment [4] the test system is SNB-19 CNS.
In experiment [5] the test system is U251 CNS.
Experiment [6] relates to PC-3 prostate.
In experiment [7] the test system is SK-MEL-5 melanoma.
Experiment [8] deals with UACC-62 melanoma.
The subject of experiment [9] is LOX IMVI melanoma.
Experiment [10] deals with SK-MEL-28 melanoma.
Experiment [11] concerns SK-MEL-2 melanoma.
For experiment [12], the system named is EKVX NSCLC.
Experiment [13] deals with SN12C renal.
For experiment [14], the system named is UO-31 renal.
Experiment [15] has as its system TK-10 renal.
Experiment [16] concerns ACHN renal.
The test system of experiment [17] is CAKI-1 renal.
Experiment [18] concerns A498 renal.
In experiment [19] the test system is CCRF-CEM leukemia.
Experiment [20] deals with MOLT-4 leukemia.

Compounds without any hit were thinned out: in the full panel of roughly 83,000, 20% have a hit.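 Activity criterion: percent growth below 10, measured after cells in 96-well plates were exposed to a single compound concentration for 48 hours.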 Unmarked numbers belong to inactive results. Active and inactive are the calls of the source.

Consider `COc1ccc2[nH]c(=O)c(CSc3ccc(Nc4nccc(-c5ccc(Cl)cc5)n4)cc3)cc2c1`, for which the growth in experiment [1] was 97%; in experiment [2] it was 104%; in experiment [3], 110%; in experiment [4], 71.6%; in experiment [5], 94.2%; in [6], 83.2%. The growth in experiment [7] was 98.4%; in experiment [8], 105%; in experiment [9], 89%; in experiment [10] it was 109%; in experiment [11], 94.3%; in experiment [12] it was 86.8%. Further, the growth in [13] was 83.7%; in experiment [14], 85.5%; in experiment [15], 124%; in experiment [16], 90.3%; in [17] it was 76.3%; in experiment [18] it was 141%. In addition, the growth in experiment [19] is 96.7%; in [20], 84.4%.

Take `CN(C)c1ccc(/C=C/c2nc3ccccc3c(=O)n2CC(=O)Nc2ccc(Cl)cc2)cc1`: the growth in experiment [1] was 42.2%; in [2], 31.9%; in [3], 64%; in [4], 34.8%; in experiment [5] it was 39.7%; in [6], 30.2%. Further, the growth in experiment [7] was 55.7%; in experiment [8], 70.6%; in experiment [9] it was 9.3% (active); in experiment [10] it was 66%; in [11], 94.9%; in experiment [12] it was 80%. In addition, the growth in experiment [13] was 76.4%; in [14] it was 87.4%; in experiment [15], 83.1%; in experiment [16], 43.3%; in experiment [17], 53.1%; in experiment [18], 76.1%. For the same compound, the growth in experiment [19] was 88.6%; in experiment [20], 74.7%.

As to `CCOC(=O)C1=C(N)N(c2ccc(C)cc2)C2=C(C(=O)CC(C)(C)C2)C1c1ccccc1OC` (stereo not given), the growth was 98.4% in experiment [1]; 116% in experiment [2]; 105% in [3]; 93.1% in experiment [4]; 104% in [5]; 93.5% in experiment [6]. The growth in [7] was 100%; in experiment [8], 89.8%; in experiment [9], 104%; in [10] it was 104%; in experiment [11], 110%; in [12] it was 92.2%. In addition, the growth in [13] was 99.6%; in experiment [14], 78.7%; in experiment [15], 107%; in experiment [16], 103%; in experiment [17], 97.7%; in [18], 102%. For the same compound, the values for the growth in experiment [19] and in experiment [20] were 99% and 106%, respectively.

Consider `COC[C@@H](CC(C)C)N=C1N/C(=C\c2ccc3ncsc3c2)C(=O)N1C`, for which the growth in experiment [1] was 2.01% (active); in experiment [2] it was 6.85% (active); in experiment [3] it was 27.5%; in [4] it was 14.6%; in experiment [5], 15.4%; in [6] it was 23.6%. In addition, the growth in [7] is -57.3% (active); in experiment [8], -64.9% (active); in [9] it was -51.2% (active); in experiment [10], -1.69% (active); in experiment [11] it was -82.2% (active); in [12], 15%. Besides, the growth in [13] was 9.83% (active); in experiment [14] it was -19.4% (active); in experiment [15], 27.4%; in [16], -1.55% (active); in experiment [17], 2.83% (active); in experiment [18], -15.4% (active). In addition, the growth in experiment [19] is 7.03% (active); in experiment [20], 9.06% (active).

As for `CC(C)C1=C[C@@]23CC[C@@H]4[C@](C)(CCC[C@]4(C)C(=O)NCc4ccccc4)[C@H]2C[C@@H]1[C@H]1C(=O)CCC(=O)[C@H]13`, the growth is 56% in experiment [1]; 81.7% in experiment [2]; 80.8% in experiment [3]; 83.2% in [4]; 67% in [5]; 36.9% in experiment [6]. Besides, the growth in experiment [7] was 69.3%; in [8], 59.6%; in experiment [9], 27%; in experiment [10], 68.6%; in experiment [11], 99.2%; in experiment [12], 49.8%. Further, the growth was 83.4% in experiment [13]; 48.1% in [14]; 96.9% in experiment [15]; 70.7% in experiment [16]; 88.7% in experiment [17]; 97.8% in experiment [18]. Besides, the growth in [19] is 9.73% (active); in experiment [20] it was 16.2%.

Regarding `O=c1[nH]c2ccc(Cl)cc2cc1CSc1ccc(Nc2nccc(-c3ccc(Cl)cc3)n2)cc1`, the growth in [1] was 16.3%; in [2], 44.9%; in experiment [3], 101%; in experiment [4], 77.5%; in experiment [5], 21%; in [6], 34.4%. Moreover, the growth was 97% in experiment [7]; 100% in experiment [8]; 35.8% in experiment [9]; 98.7% in [10]; 99.2% in [11]; 82% in experiment [12]. The growth is 72.9% in [13]; 90% in experiment [14]; 36.4% in [15]; 83.5% in [16]; 84.9% in experiment [17]; 118% in experiment [18]. In addition, the figures for the growth in experiment [19] and in [20] were 74.8% and 46.4%, respectively.

For the compound `NS(=O)(=O)c1ccc(NC(=O)CSc2ccc(-c3ccc(Cl)cc3)nn2)c(Br)c1`, the growth in experiment [1] is 54.1%; in [2], 64.7%; in experiment [3], 42.3%; in experiment [4] it was 27%; in [5], -25.6% (active); in experiment [6] it was 35.7%. For the same compound, the growth was 68.8% in experiment [7]; 65.4% in experiment [8]; 19.7% in experiment [9]; 79.5% in experiment [10]; 82.9% in experiment [11]; 47.4% in experiment [12]. Besides, the growth in experiment [13] is 39.1%; in experiment [14], 91%; in experiment [15], 94.6%; in [16], 24.7%; in [17], 67%; in experiment [18], 0.192% (active). Besides, the results for the growth in [19] and in [20] were 83.7% and 90.6%, respectively.
